Unmarked numbers belong to inactive results.
Assay: resazurin metabolic signal in A549 cells – cell-based, resazurin fluorescence, 24 h, PK04 Diversity Set, profiling panel (AID 1171); also: test concentration not given here
Settings: A549 viability, higher = more signal, called active from +8 up or from −8 down

Compound | z-score
O=C1O[C@@H](c2ccccc2)[C@@H](c2ccccc2)N2[C@@H](c3ccccc3OCCO)[C@]3(C(=O)Nc4ccc(C#CC5=CCCCC5)cc43)[C@@H](C(=O)N3CCCCCCC3)[C@H]12 | -0.312
C=C[C@@H](COC(=O)OC(C)(C)C)N(Cc1ccc(OC)cc1)S(=O)(=O)c1ccc(Br)cc1 | 1.74
C=C(/C(=C/C[C@H](OC(C)=O)c1ccc(CO)o1)c1cc(C(=O)OC)ccc1OC)C(C)C | -0.369
COc1ccc(CCNC(=O)[C@@]2(Sc3ccc(C)cc3)CC(=O)N(C(C)C)[C@@H]2c2ccc(CO)cc2I)cc1 | -0.192
COc1ccc(CCNC(=O)[C@@]2(C)c3ccccc3C(=O)N(C(C)C)[C@H]2c2ccc(CO)cc2)cc1 | -0.0933
CC(C)N1C(=O)[C@@]2(Cc3ccccc31)c1ccccc1C(=O)N(Cc1ccccc1Cl)[C@H]2c1ccc(CO)cc1 | 0.458
C=CCOC(=O)[C@H]1[C@@H]2C(=O)O[C@@H](c3ccccc3)[C@@H](c3ccccc3)N2[C@@H](c2ccc(OCCOC(=O)[C@H]3C[C@H]4C(=O)N[C@@H](CCCCN(C)C)C(=O)N4[C@H]3c3ccc(O)cc3)cc2)[C@]12C(=O)Nc1ccc(I)cc12 | -0.708
CC(C)OC(=O)C=C1C[C@@H](c2ccccn2)O[C@@H](c2ccccn2)O1 | 0.118
COC(=O)[C@@]1(Cc2ccc(OC)cc2)[C@H]2c3cc(C(=O)N(C)C)n(CCc4ccccn4)c3C[C@H]2CN1C(=O)c1ccccc1 | -0.735
COC(=O)[C@@]1(Cc2ccccc2)N=C(c2ccc(OCCCO)cc2)O[C@H]1c1ccccc1 | -2.02

Reference: PubChem BioAssay
